Records with an inconclusive call do not appear. Activity calls are given as the source filed them. Calls follow the shape of the dose curve; as a rule, active = well fitted curve in the direction sought with a large enough effect in the repeat runs; inconclusive = weak or mixed curves; inactive = no such curve, though single readings can be large; an effect the other way counts as inactive or inconclusive.
% is scaled to controls: 0 for no effect and ±100 for the full control effect.

The nature of the first test: Caspase-3/7 induction in HepG2 cells by small molecules, qHTS assay (AID 1346978). Also: nearly all actives have a fitted effect of over 15% in size. The note with it: HepG2 caspase-3/7 activation, Caspase-Glo luminescence, 17 h; series mostly up to 92.4 µM; caspase activation: at the top concentration. The gist of the method: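 Wild-type HepG2 cells, 2,000/well, settled 5 hr at 37 C and 5% CO2, then compound-treated for 17 hr; caspase-3/7 activity read by luminescent Caspase-Glo 3/7 after 30 min at room temperature.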
(In general: In qHTS, concentration-response curves come from the screen itself.)
Take `COc1ccc(C2C(=O)c3ccccc3C2=O)cc1`: the “caspase activation” value is 0.377% [at 42.5 µM] (inactive). Still for that read-out and setting: then `O=C(O)c1cccc(Oc2ccccc2)c1`, with 0.0527% (inactive); and `Cc1cc(CCCOc2c(C)cc(-c3noc(C(F)(F)F)n3)cc2C)on1`, with 0.172% [at 42.5 µM] (inactive); and `COc1cc(C(C)=O)ccc1OCCCN1CCC(c2noc3cc(F)ccc23)CC1`, with 1.98% [at 42.5 µM] (inactive).

`Cc1ccc2nc(N)[nH]c(=O)c2c1Sc1ccncc1`: the “caspase activation” value was -0.396% [at 42.5 µM] (inactive). The same measure, in the same setting: then `O=P(O)(O)Oc1ccccc1`, with -1.11% (inactive); and `CCCCCCCC(=O)Oc1c(Br)cc(C#N)cc1Br`, with -7.4% (inactive); and `CCCc1nc2c(C)cc(-c3nc4ccccc4n3C)cc2n1Cc1ccc(-c2ccccc2C(=O)O)cc1`, with 0.253% [at 42.5 µM] (inactive). On the same count and under the same terms, the figure for `Oc1ccc2c(c1)Cc1ccccc1-2` is 2.63% (inactive). Same read-out and setting: the figure for `CCN(CC)c1ccc(C(=C2C=CC(=[N+](CC)CC)C=C2)c2ccc(S(=O)(=O)O)cc2S(=O)(=O)[O-])cc1` is -15% (inactive); for `O=C(O)CN1C(=O)c2cccc3cccc(c23)C1=O` it is -0.422% [at 42.5 µM] (inactive).

With `C=C(C)c1ccccc1`, the “caspase activation” value was -1.45% (inactive). As to `CC(=O)c1ccc[nH]1`, the “caspase activation” value was -0.0397% (inactive).

Consider `CCOc1ncc(F)c(=O)[nH]1`, for which the “caspase activation” value was -0.0466% [at 42.5 µM] (inactive). Still for that read-out and setting: then `CC1CCCO1` (stereo unspecified), with -3.01% (inactive); and `Cc1cccc2sc(N)nc12`, with -2.41% (inactive). The same measure, in the same setting: then `NC(=O)CCCCC(N)=O`, with 0.911% (inactive); and `Cc1c[nH]c2ccccc12`, with 9.22% [at 42.5 µM] (inactive); and `CC(C)CC(O)CC(C)C`, with -0.787% (inactive). On the same count and under the same terms, the figure for `CC(CN(CCN(CC(C)OCCO)CC(C)OCCO)CC(C)OCCO)OCCO` (stereo unspecified) is -0.0264% (inactive).

For the compound `COc1ccc2nc(S(=O)Cc3ncc(C)c(OC)c3C)[nH]c2c1` (stereo unspecified), the Potency entry was “inactive”. As for `O=C(O)CCCc1c[nH]c2ccccc12`, the “caspase activation” value was -3.49% (inactive). With `CCCCCc1ccco1`, the “caspase activation” value is 0.884% [at 42.5 µM] (inactive). Same read-out and setting: then `CCCCCCCCCCCC(=O)OCC(O)CO` (stereo unspecified), with -1.21% (inactive); and `CCN(CC)CCNC(=O)c1cc(Cl)c(N)cc1OC`, with 2.41% [at 42.5 µM] (inactive).

A further test is described as follows: Caspase-3/7 induction in CHO-K1 cells by small molecules, qHTS cell viability counter screen (AID 1346979). Also: nearly all actives have a fitted effect of over 35% in size. Also: potency is read from the fitted curve at half-maximal effect. The note with it: CellTiter-Fluor fluorescence, 17 h; series mostly up to 92.4 µM; activity change, negative = cytotoxicity: at the top concentration. The gist of the method:
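Cytotoxicity counter screen run in parallel with the caspase-3/7 assay: CHO-K1 cells, 16hr compound treatment at 37C, then CellTiter-Fluor for 1hr before fluorescence reading.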
`COC(C)(C)OC`: the “activity change, negative = cytotoxicity” value was 5.36% (inactive). On the same count and under the same terms, then `CCC(Cl)CC(Cl)C(Cl)C(Cl)C(Cl)C(C)Cl` (stereo unspecified), with 10.4% [at 19 µM] (inactive); and `CCc1ccc(C)cc1`, with 5.67% (inactive).

For the compound `CO[C@@H]1[C@@H](OC)[C@H](C)[C@@](O)(CC(=O)O)O[C@H]1[C@H](C)[C@H]1O[C@@]2(CC[C@@](C)([C@H]3CC[C@@](C)([C@@H]4O[C@@H]([C@H]5O[C@](C)(O)[C@H](C)C[C@@H]5C)C[C@@H]4OC4C[C@H](OC)[C@@H](OC)[C@H](C)O4)O3)O2)C[C@H](O)[C@H]1C` (stereo partly specified), the Potency was 1330 nM (active). Take `CCOC(=O)N1CCC(Nc2ccc(Cl)cc2N)CC1`: the “activity change, negative = cytotoxicity” value is -1.51% [at 42.5 µM] (inactive). For the compound `CCC(C)(C)C(=O)O`, the “activity change, negative = cytotoxicity” value is 12.4% (inactive). Still for that read-out and setting: the figure for `CC(C)(O)c1coc(S(=O)(=O)NC(=O)Nc2c3c(cc4c2CCC4)CCC3)c1` is 1.98% (inactive); for `NC(=O)c1ccccc1[N+](=O)[O-]` it is 9.32% (inactive); for `O=C(O)CCC(=O)OC[C@@H](NC(=O)C(Cl)Cl)[C@H](O)c1ccc([N+](=O)[O-])cc1` it is 2.04% [at 42.5 µM] (inactive). Same read-out and setting: then `O=C(c1ccccc1)C1CCC1`, with -2.51% (inactive). As for `CC(C)N(C)C`, the “activity change, negative = cytotoxicity” value is 8.18% (inactive). Same read-out and setting: the figure for `O=C1OC(=O)c2c(Br)c(Br)c(Br)c(Br)c21` is 10.7% (inactive).

For `O=C(CCS)OCC(COC(=O)CCS)(COC(=O)CCS)COC(=O)CCS`, the “activity change, negative = cytotoxicity” value is -3.24% (inactive).

Another test can be described thus: Caspase-3/7 induction in CHO-K1 cells by small molecules, qHTS assay (AID 1346980). Also: nearly all actives have a fitted effect of over 15% in size. The note with it: CHO-K1 caspase-3/7 induction, Caspase-Glo luminescence, 17 h; series mostly up to 92.4 µM; caspase-3/7 activation: at the top concentration. The gist of the method: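 Wild-type CHO-K1 cells exposed to compounds for 17hr at 37 C, 5% CO2. Caspase-3/7 activity then measured by Caspase-Glo 3/7 luminescence after 30min at room temperature.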
For `COC(C)(C)OC`, the “caspase-3/7 activation” value is 0.333% (inactive). Same read-out and setting: then `CCC(Cl)CC(Cl)C(Cl)C(Cl)C(Cl)C(C)Cl` (stereo unspecified), with -6.38% [at 19 µM] (inactive); and `COc1ccc(C2C(=O)c3ccccc3C2=O)cc1`, with -0.859% [at 42.5 µM] (inactive). Same read-out and setting: the figure for `O=C(O)c1cccc(Oc2ccccc2)c1` is -0.152% (inactive); for `COc1cc(C(C)=O)ccc1OCCCN1CCC(c2noc3cc(F)ccc23)CC1` it is -2.9% [at 42.5 µM] (inactive).

Take `CCc1ccc(C)cc1`: the “caspase-3/7 activation” value was 0.226% (inactive). The same measure, in the same setting: the figure for `CO[C@@H]1[C@@H](OC)[C@H](C)[C@@](O)(CC(=O)O)O[C@H]1[C@H](C)[C@H]1O[C@@]2(CC[C@@](C)([C@H]3CC[C@@](C)([C@@H]4O[C@@H]([C@H]5O[C@](C)(O)[C@H](C)C[C@@H]5C)C[C@@H]4OC4C[C@H](OC)[C@@H](OC)[C@H](C)O4)O3)O2)C[C@H](O)[C@H]1C` (stereo partly specified) is -0.879% [at 42.5 µM] (inactive); for `Cc1ccc2nc(N)[nH]c(=O)c2c1Sc1ccncc1` it is -0.715% [at 42.5 µM] (inactive).

Turning to `CCOC(=O)N1CCC(Nc2ccc(Cl)cc2N)CC1`, the “caspase-3/7 activation” value was -0.0244% [at 42.5 µM] (inactive). As for `O=P(O)(O)Oc1ccccc1`, the “caspase-3/7 activation” value was -0.0082% (inactive). The same measure, in the same setting: the figure for `CCC(C)(C)C(=O)O` is 0.801% (inactive); for `CCCc1nc2c(C)cc(-c3nc4ccccc4n3C)cc2n1Cc1ccc(-c2ccccc2C(=O)O)cc1` it is -1.17% [at 42.5 µM] (inactive).

`Oc1ccc2c(c1)Cc1ccccc1-2`: the “caspase-3/7 activation” value was -1.66% (inactive).

As to `CCN(CC)c1ccc(C(=C2C=CC(=[N+](CC)CC)C=C2)c2ccc(S(=O)(=O)O)cc2S(=O)(=O)[O-])cc1`, the “caspase-3/7 activation” value is -6.61% (inactive). The same measure, in the same setting: the figure for `O=C(O)CN1C(=O)c2cccc3cccc(c23)C1=O` is -1.81% [at 42.5 µM] (inactive); for `C=C(C)c1ccccc1` it is -1.73% (inactive); for `CC(=O)c1ccc[nH]1` it is -0.341% (inactive). Still for that read-out and setting: then `CC(C)(O)c1coc(S(=O)(=O)NC(=O)Nc2c3c(cc4c2CCC4)CCC3)c1`, with 0.858% (inactive); and `CC1CCCO1` (stereo unspecified), with 0.233% (inactive); and `Cc1cccc2sc(N)nc12`, with -1.71% (inactive).

With `NC(=O)c1ccccc1[N+](=O)[O-]`, the “caspase-3/7 activation” value is -0.0438% (inactive).

Regarding `O=C(O)CCC(=O)OC[C@@H](NC(=O)C(Cl)Cl)[C@H](O)c1ccc([N+](=O)[O-])cc1`, the “caspase-3/7 activation” value is -0.253% [at 42.5 µM] (inactive). The same measure, in the same setting: the figure for `NC(=O)CCCCC(N)=O` is -0.93% (inactive); for `Cc1c[nH]c2ccccc12` it is 2.83% [at 42.5 µM] (inactive). Same read-out and setting: then `CC(C)CC(O)CC(C)C`, with 0.564% (inactive); and `CC(CN(CCN(CC(C)OCCO)CC(C)OCCO)CC(C)OCCO)OCCO` (stereo unspecified), with -0.114% (inactive); and `O=C(c1ccccc1)C1CCC1`, with -0.571% (inactive). For the compound `COc1ccc2nc(S(=O)Cc3ncc(C)c(OC)c3C)[nH]c2c1` (stereo unspecified), the call was inactive.

On to `CC(C)N(C)C`, for which the “caspase-3/7 activation” value was -0.716% (inactive).

Take `O=C1OC(=O)c2c(Br)c(Br)c(Br)c(Br)c21`: the “caspase-3/7 activation” value was 1.17% (inactive). On the same count and under the same terms, the figure for `O=C(CCS)OCC(COC(=O)CCS)(COC(=O)CCS)COC(=O)CCS` is -0.559% (inactive); for `O=C(O)CCCc1c[nH]c2ccccc12` it is -0.213% (inactive); for `CCCCCc1ccco1` it is 1.47% [at 42.5 µM] (inactive).

These data come from PubChem BioAssay (Tox21).
